The source of these data is PubChem BioAssay (NCI).

Test systems include T-47D breast; MDA-MB-435 melanoma; SW-620 colon; MCF7 breast; HCT-116 colon; HCC-2998 colon; KM12 colon; BT-549 breast.
Test in all cases: NCI-60 one-dose screen, 48 h (100 = growth as untreated, 0 = no growth, -100 = all killed)
What all share (conditions): 10 µM

About 83,000 compounds went through this panel and 20% of them were active in at least one assay; those are over-represented in the sample as a whole.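 Interpretation: 100, growth as untreated; towards 0, rising growth inhibition; 0, no net growth; 0 to -100, cell death. Compounds scoring below 10 were considered active.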 Unmarked numbers belong to inactive results. Active and inactive are the calls of the source.

Turning to `N#Cc1c(-c2ccc(Cl)cc2)cc(-c2cc(O)ccc2O)nc1N`, the growth with T-47D breast is 8.26% (active); in the experiment on MDA-MB-435 melanoma, 6.77% (active); in the experiment with SW-620 colon, 8.32% (active); in the experiment on MCF7 breast it was 4.41% (active); with HCT-116 colon it was 19.8%; with HCC-2998 colon it was 52.7%. Besides, the growth in the experiment with KM12 colon is 27.2%.

On to `CN(C)CCCOc1ccc(OCCCN(C)C)c2c1C(=O)c1ccccc1C2=O`, for which the growth in the experiment with T-47D breast was -5.61% (active); in the experiment with MDA-MB-435 melanoma, 3.12% (active); in the experiment on SW-620 colon, 3.12% (active); with MCF7 breast it was 8.41% (active); in the experiment on HCT-116 colon, 8.36% (active); in the experiment with HCC-2998 colon, 16.7%. The growth with KM12 colon was 6.87% (active).

On to `C1CN(CC2CCC(CN3CCOCC3)O2)CCO1` (stereo unspecified), for which the growth with T-47D breast is 81.5%; with MDA-MB-435 melanoma it was 104%; with SW-620 colon, 92.2%; in the experiment with MCF7 breast, 53.2%; in the experiment with HCT-116 colon, 89%; in the experiment with HCC-2998 colon, 102%. The growth in the experiment with KM12 colon is 105%.

On to `CCN(CC)CCNc1ccc(C)c2sc3cc(Cl)ccc3c(=O)c12`, for which the growth in the experiment with T-47D breast is 33.1%; in the experiment on MDA-MB-435 melanoma it was -44.8% (active); in the experiment with SW-620 colon it was 2.58% (active); in the experiment on MCF7 breast it was 19.8%; with HCT-116 colon, 11.4%; in the experiment with HCC-2998 colon, 23.3%. The growth in the experiment with KM12 colon was 32.2%.

`COc1cccc(CNc2cccc3cn[nH]c23)c1O`: the growth in the experiment on T-47D breast was 89.1%; in the experiment with BT-549 breast, 104%; with SW-620 colon, 99.1%; in the experiment with MCF7 breast it was 71.5%; in the experiment on HCT-116 colon it was 102%; with HCC-2998 colon, 107%. In addition, the growth in the experiment on KM12 colon was 99%.

`CC(C)(C)c1nn(-c2ccccc2)c2c1CC1(CN2Cc2ccc(Cl)cc2)C(=O)c2ccccc2C1=O`: the growth in the experiment on T-47D breast was 75.5%; with BT-549 breast it was 81.4%; in the experiment on SW-620 colon, 85.6%; in the experiment on MCF7 breast it was 82.4%; with HCT-116 colon, 52.6%; with HCC-2998 colon it was 91.4%. The growth in the experiment with KM12 colon is 89.6%.

`CC(CN(C)C)Oc1ccc(OC(C)CN(C)C)c2c1C(=O)c1ccccc1C2=O` (stereo unspecified): the growth in the experiment with T-47D breast was 77.7%; in the experiment on MDA-MB-435 melanoma, 46.1%; in the experiment on SW-620 colon it was 27.9%; with MCF7 breast, 16.1%; in the experiment with HCT-116 colon it was 14.2%; in the experiment with HCC-2998 colon, 57.4%. For the same molecule, the growth in the experiment on KM12 colon was 51.1%.

As for `O=c1cn[nH]c2ccc(Br)cc12`, the growth was 83% in the experiment with T-47D breast; 111% in the experiment on MDA-MB-435 melanoma; 103% with SW-620 colon; 105% in the experiment on MCF7 breast; 97.8% in the experiment with HCT-116 colon; 108% in the experiment with HCC-2998 colon. In addition, the growth in the experiment on KM12 colon was 98.7%.

Regarding `CC(=O)OC/C=C(/C)C[P+](c1ccccc1)(c1ccccc1)c1ccccc1`, the growth is 14.4% with T-47D breast; 53.3% in the experiment on MDA-MB-435 melanoma; 53.6% with SW-620 colon; 33.3% in the experiment with MCF7 breast; 26% in the experiment on HCT-116 colon; 80.4% in the experiment with HCC-2998 colon. Also, the growth in the experiment with KM12 colon is 33.3%.

In the case of `CC[C@@H]1NC(=O)[C@H]([C@H](O)[C@H](C)C/C=C/c2ccc(CN3C(=O)CCCC3=O)cc2)N(C)C(=O)[C@H](C(C)C)N(C)C(=O)[C@H](CC(C)C)N(C)C(=O)[C@H](CC(C)C)N(C)C(=O)[C@@H](C)NC(=O)[C@H](C)NC(=O)[C@H](CC(C)C)N(C)C(=O)[C@H](C(C)C)NC(=O)[C@H](CC(C)C)N(C)C(=O)CN(C)C1=O`, the growth is 25.3% in the experiment on T-47D breast; 10.8% in the experiment on MDA-MB-435 melanoma; 56% in the experiment on SW-620 colon; 25.3% in the experiment with MCF7 breast; 16% in the experiment with HCT-116 colon; 69.6% with HCC-2998 colon. In addition, the growth in the experiment with KM12 colon was 45.9%.

Consider `COc1ccc(-c2nn(-c3cccc(Cl)c3)cc2-c2c(C#N)c(N)n(N)c(=O)c2C#N)cc1`, for which the growth is 48.7% in the experiment with T-47D breast; 58% in the experiment with BT-549 breast; 83% in the experiment on SW-620 colon; 47.5% in the experiment with MCF7 breast; 45.7% in the experiment on HCT-116 colon; 93.4% in the experiment on HCC-2998 colon. In the experiment with KM12 colon, the growth was 62.3%.

Regarding `Nc1ccc(CC[C@H]2CCC/C=C/[C@@H]3C[C@H](O)C[C@H]3[C@H](O)/C=C/C(=O)O2)cc1`, the growth with T-47D breast is 10.2%; with MDA-MB-435 melanoma, 11.4%; in the experiment on SW-620 colon it was -27.4% (active); in the experiment on MCF7 breast it was -44.7% (active); in the experiment on HCT-116 colon, -73.7% (active).

In the case of `CCn1c(SC/C(=N/O)c2ccccc2)nnc1-c1ccccc1`, the growth in the experiment with T-47D breast was 120%; with MDA-MB-435 melanoma it was 105%; in the experiment on SW-620 colon, 98.7%; in the experiment with MCF7 breast, 112%; in the experiment with HCT-116 colon it was 101%; in the experiment on HCC-2998 colon, 96.6%. For the same molecule, in the experiment on KM12 colon, the growth was 110%.

On to `CN(C)CCOc1ccccc1NC1=C(Cl)C(=O)C(Nc2ccccc2OCCN(C)C)=C(Cl)C1=O`, for which the growth is -37.6% (active) in the experiment on T-47D breast; 86.4% in the experiment on MDA-MB-435 melanoma; -50% (active) in the experiment on SW-620 colon; -53.9% (active) in the experiment on MCF7 breast; -75.3% (active) in the experiment with HCT-116 colon; 101% in the experiment on HCC-2998 colon. For the same molecule, in the experiment with KM12 colon, the growth is 93.6%.

Regarding `NC1=NC(c2ccc(Cl)cc2)C2=C(N1)/C(=C/c1ccc(Cl)cc1)CCC2` (stereo unspecified), the growth was 102% in the experiment on T-47D breast; -0.458% (active) in the experiment with MDA-MB-435 melanoma; 18.9% with SW-620 colon; 33.2% in the experiment on MCF7 breast; -72.1% (active) in the experiment with HCT-116 colon; -31.1% (active) in the experiment on HCC-2998 colon. Besides, in the experiment with KM12 colon, the growth is 2.3% (active).

For the molecule `CCCCCCCCCCCC[n+]1c(C)cc(N)c2ccccc21`, the growth was -14% (active) in the experiment with T-47D breast; -29.7% (active) with BT-549 breast; -6.75% (active) in the experiment with MDA-MB-435 melanoma; -0.77% (active) in the experiment on MCF7 breast; -4.63% (active) in the experiment on HCT-116 colon.

For `CSc1nc(S(C)(=O)=O)nc2[nH]c(=O)[nH]c12`, the growth in the experiment with T-47D breast was 112%; with BT-549 breast, 102%; with SW-620 colon it was 111%; in the experiment on MCF7 breast, 109%; in the experiment on HCT-116 colon it was 99.1%; in the experiment on KM12 colon, 118%.

Turning to `CN(C)CCOc1cccc(NC2=C(Cl)C(=O)C(Nc3cccc(OCCN(C)C)c3)=C(Cl)C2=O)c1`, the growth in the experiment on T-47D breast is -42.1% (active); in the experiment on MDA-MB-435 melanoma, -68.6% (active); with SW-620 colon, -54.9% (active); with MCF7 breast it was -40.8% (active); in the experiment on HCT-116 colon, -89.4% (active); with HCC-2998 colon it was 11.6%. Further, the growth in the experiment with KM12 colon was 34.4%.

As for `O[C@@H]1CO[C@H]2[C@@H]1OC[C@@H]2O`, the growth in the experiment with T-47D breast was 121%; in the experiment on BT-549 breast, 112%; in the experiment on MCF7 breast, 99.6%; in the experiment on HCT-116 colon it was 104%; in the experiment on KM12 colon it was 105%.
